{"source": "PubChem BioAssay (NCATS)", "note": "Several values for one entry are separate records, joined by “and”; a condition that tells them apart may be missing. Identical values can stand only once. Results filed as inconclusive are left out. A structure can be active in one record and inactive in another. Activity calls are given as the source filed them. Unless noted, calls come from the whole dose curve; as a rule, active = well fitted curve in the direction sought with a large enough effect in the repeat runs; inconclusive = weak or mixed curves; inactive = no such curve, though single readings can be large; an effect the other way counts as inactive or inconclusive. Potency is the fitted concentration of half-maximal effect."}
{"molecular_target": "Cytochrome P450 2D6 (Homo sapiens) (UniProt P10635)", "sequence (P10635 whole entry, looked up)": "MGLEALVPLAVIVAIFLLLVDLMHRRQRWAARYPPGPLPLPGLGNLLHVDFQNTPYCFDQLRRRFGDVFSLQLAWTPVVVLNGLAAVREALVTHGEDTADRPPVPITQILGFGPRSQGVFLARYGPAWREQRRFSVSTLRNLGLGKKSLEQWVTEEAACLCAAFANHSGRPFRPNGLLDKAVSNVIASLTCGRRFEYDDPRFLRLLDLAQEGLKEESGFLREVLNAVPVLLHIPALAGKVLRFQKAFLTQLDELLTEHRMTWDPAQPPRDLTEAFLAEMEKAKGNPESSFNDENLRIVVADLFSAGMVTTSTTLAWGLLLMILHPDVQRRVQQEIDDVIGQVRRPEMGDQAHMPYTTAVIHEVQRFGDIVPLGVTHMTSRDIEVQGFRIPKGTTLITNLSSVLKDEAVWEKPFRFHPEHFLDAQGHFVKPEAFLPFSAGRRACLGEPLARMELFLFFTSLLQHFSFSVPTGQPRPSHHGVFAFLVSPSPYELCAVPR", "experiment": "Cytochrome P450 family 2 subfamily D member 6 (CYP2D6) small molecule antagonists: luciferase biochemical (cell-free) qHTS assay (AID 1645840); note: nearly all actives have a fitted effect of over 55% in size", "settings": "P450-Glo CYP2D6 enzyme, luciferin luminescence, 1 h; series mostly up to 57.4 µM", "outline": "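P450-Glo CYP2D6 system: proluciferin substrate converted by enzyme to luciferin, read by luminescence proportional to activity. Enzyme-substrate mix with compound 10 min at room temperature, then NADPH regeneration 1 h before detection reagent.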"}
{"smiles": "COc1ccc(-c2c(-c3ccc(O)cc3O)n[nH]c2C)cc1", "Potency": "4.47 µM (active)"}
{"smiles": "COc1cc2nccc(Oc3ccc(NC(=O)NC4CC4)c(Cl)c3)c2cc1C(N)=O", "Potency": "inactive"}
{"smiles": "COc1ccc(CCN2CCN(CCCc3ccccc3)CC2)cc1OC", "Potency": "8.49 µM (active)"}
{"smiles": "CCOc1cc(C(=O)Nc2ccc(Cl)c(-c3nc4ccccc4[nH]3)c2)cc(OCC)c1OCC", "Potency": "inactive"}
{"smiles": "S=C(NCc1ccc2c(c1)OCO2)N1CCN(c2ncnc3c2oc2ccccc23)CC1", "Potency": "4.77 µM (active)"}
{"smiles": "O=C(Nc1cccnc1)N1CCC(Cc2cccc(Oc3ccc(C(F)(F)F)cn3)c2)CC1", "Potency": "4.25 µM (active)"}
{"smiles": "CCOc1ccn(-c2ccc(F)cc2)c(=O)c1C(=O)Nc1ccc(Oc2ccnc(N)c2Cl)c(F)c1", "Potency": "inactive"}
{"smiles": "OC[C@H](Cc1ccccc1)Nc1nc(Oc2ccc3c(c2)CCC3)nc2c1ncn2Cc1ccc(-c2ccccc2)cc1", "Potency": "inactive"}
{"smiles": "CN(C)C(=O)c1ccc(S(=O)(=O)c2ccc(NC(=O)[C@@](C)(O)C(F)(F)F)c(Cl)c2)cc1", "Potency": "inactive"}
{"smiles": "Cc1ccc(NC(=O)c2cccc(C(C)(C)C#N)c2)cc1Nc1ccc2ncn(C)c(=O)c2c1", "Potency": "12 µM (active)"}
{"smiles": "COc1cc(Oc2ccnc3cc(OC)c(OC)cc23)ccc1NC(=O)NC(C)c1nccs1", "note": "(stereo unspecified)", "Potency": "inactive"}
{"smiles": "CN(C(=O)c1ccc(F)cc1C(F)(F)F)C1CCN(c2nnc(-c3ccnn3C)c3ccccc23)CC1", "Potency": "inactive"}
{"smiles": "COc1ccc([C@@H]2CC(=O)c3c(O)cc(O[C@@H]4O[C@H](CO[C@@H]5O[C@@H](C)[C@H](O)[C@@H](O)[C@@H]5O)[C@@H](O)[C@H](O)[C@@H]4O)cc3O2)cc1O", "Potency": "inactive"}
{"molecular_target": "Cytochrome P450 2C9 (Homo sapiens) (UniProt P11712)", "sequence (P11712 whole entry, looked up)": "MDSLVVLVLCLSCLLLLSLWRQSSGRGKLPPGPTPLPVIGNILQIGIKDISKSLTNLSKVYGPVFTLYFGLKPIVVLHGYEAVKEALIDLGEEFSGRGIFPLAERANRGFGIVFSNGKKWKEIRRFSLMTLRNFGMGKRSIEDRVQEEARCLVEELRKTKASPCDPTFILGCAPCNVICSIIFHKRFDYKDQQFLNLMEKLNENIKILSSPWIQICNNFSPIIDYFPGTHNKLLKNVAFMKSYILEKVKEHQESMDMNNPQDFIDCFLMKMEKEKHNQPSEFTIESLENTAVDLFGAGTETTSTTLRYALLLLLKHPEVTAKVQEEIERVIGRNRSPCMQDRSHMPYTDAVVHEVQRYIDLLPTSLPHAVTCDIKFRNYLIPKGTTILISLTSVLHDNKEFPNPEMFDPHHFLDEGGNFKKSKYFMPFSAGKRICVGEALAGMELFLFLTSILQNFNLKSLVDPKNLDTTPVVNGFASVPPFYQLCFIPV", "experiment": "Cytochrome P450 family 2 subfamily C member 9 (CYP2C9) small molecule antagonists: luciferase biochemical (cell-free) qHTS assay (AID 1645842); note: nearly all actives have a fitted effect of over 55% in size", "settings": "P450-Glo CYP2C9 enzyme assay, luciferin luminescence; series mostly up to 57.4 µM", "outline": "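P450-Glo CYP2C9 system: proluciferin substrate with enzyme in mix containing 0.4% BSA, 10 min at room temperature, then NADPH regeneration solution added and incubated 1 h at 37C. Detection reagent stopped reaction; luminescence read after 20 min as RLU.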"}
{"smiles": "COc1ccc(-c2c(-c3ccc(O)cc3O)n[nH]c2C)cc1", "Potency": "3.55 µM (active)"}
{"smiles": "COc1cc2nccc(Oc3ccc(NC(=O)NC4CC4)c(Cl)c3)c2cc1C(N)=O", "Potency": "12 µM (active)"}
{"smiles": "COc1ccc(CCN2CCN(CCCc3ccccc3)CC2)cc1OC", "Potency": "inactive"}
{"smiles": "CCOc1cc(C(=O)Nc2ccc(Cl)c(-c3nc4ccccc4[nH]3)c2)cc(OCC)c1OCC", "Potency": "inactive"}
{"smiles": "S=C(NCc1ccc2c(c1)OCO2)N1CCN(c2ncnc3c2oc2ccccc23)CC1", "Potency": "2.13 µM (active)"}
{"smiles": "O=C(Nc1cccnc1)N1CCC(Cc2cccc(Oc3ccc(C(F)(F)F)cn3)c2)CC1", "Potency": "10.7 µM (active)"}
{"smiles": "CCOc1ccn(-c2ccc(F)cc2)c(=O)c1C(=O)Nc1ccc(Oc2ccnc(N)c2Cl)c(F)c1", "Potency": "inactive"}
{"smiles": "CNC(=O)c1ccccc1Sc1ccc2c(/C=C/c3ccccn3)n[nH]c2c1", "Potency": "3.47 µM (active)"}
{"smiles": "CN(C)C(=O)c1ccc(S(=O)(=O)c2ccc(NC(=O)[C@@](C)(O)C(F)(F)F)c(Cl)c2)cc1", "Potency": "6.74 µM (active)"}
{"smiles": "Cc1ccc(NC(=O)c2cccc(C(C)(C)C#N)c2)cc1Nc1ccc2ncn(C)c(=O)c2c1", "Potency": "8.49 µM (active)"}
{"smiles": "COc1cc(Oc2ccnc3cc(OC)c(OC)cc23)ccc1NC(=O)NC(C)c1nccs1", "note": "(stereo unspecified)", "Potency": "0.601 µM (active)"}
{"smiles": "COc1ccc([C@@H]2CC(=O)c3c(O)cc(O[C@@H]4O[C@H](CO[C@@H]5O[C@@H](C)[C@H](O)[C@@H](O)[C@@H]5O)[C@@H](O)[C@H](O)[C@@H]4O)cc3O2)cc1O", "Potency": "inactive"}
{"system": "not listed separately", "experiment": "Primary qHTS for inhibitors of nuclear receptor binding SET domain protein 2 (NSD2) in an isogenic RCH-ACV NSD2 p.E1099K mutant (9B) (AID 1645876; active = well fitted curve in the direction sought with a large enough effect; an effect the other way counts as inactive or inconclusive; note: nearly all actives have a fitted effect of over 70% in size)", "settings": "RCH-ACV NSD2 E1099K (9B) viability, CellTiter-Glo, 72 h; series mostly up to 44.9 µM"}
{"smiles": "COc1ccc(-c2c(-c3ccc(O)cc3O)n[nH]c2C)cc1", "Potency": "inactive"}
{"smiles": "COc1ccc(CCN2CCN(CCCc3ccccc3)CC2)cc1OC", "Potency": "inactive"}
{"smiles": "S=C(NCc1ccc2c(c1)OCO2)N1CCN(c2ncnc3c2oc2ccccc23)CC1", "Potency": "13.2 µM (active)"}
{"smiles": "O=C(Nc1cccnc1)N1CCC(Cc2cccc(Oc3ccc(C(F)(F)F)cn3)c2)CC1", "Potency": "6.49 µM (active) and 7.42 µM (active)"}
{"smiles": "CCOc1ccn(-c2ccc(F)cc2)c(=O)c1C(=O)Nc1ccc(Oc2ccnc(N)c2Cl)c(F)c1", "Potency": "7.28 µM (active) and 11.8 µM (active)"}
{"smiles": "CNC(=O)c1ccccc1Sc1ccc2c(/C=C/c3ccccn3)n[nH]c2c1", "Potency": "750 nM (active) and 916 nM (active) and 4.17 µM (active)"}
{"smiles": "Cc1ccc(NC(=O)c2cccc(C(C)(C)C#N)c2)cc1Nc1ccc2ncn(C)c(=O)c2c1", "Potency": "10.5 µM (active)"}
{"smiles": "COc1cc(Oc2ccnc3cc(OC)c(OC)cc23)ccc1NC(=O)NC(C)c1nccs1", "note": "(stereo unspecified)", "Potency": "inactive and 13.2 µM (active)"}
{"system": "not listed separately", "experiment": "Primary qHTS for inhibitors of nuclear receptor binding SET domain protein 2 (NSD2) in an RCH-ACV wild type WT cells (2C) (AID 1645877; active = well fitted curve in the direction sought with a large enough effect; an effect the other way counts as inactive or inconclusive; note: nearly all actives have a fitted effect of over 70% in size)", "settings": "RCH-ACV NSD2 WT (2C) viability, CellTiter-Glo, 72 h; series mostly up to 44.9 µM"}
{"smiles": "O=C(Nc1cccnc1)N1CCC(Cc2cccc(Oc3ccc(C(F)(F)F)cn3)c2)CC1", "Potency": "5.25 µM (active)"}
{"smiles": "CNC(=O)c1ccccc1Sc1ccc2c(/C=C/c3ccccn3)n[nH]c2c1", "Potency": "531 nM (active) and 1.03 µM (active) and 833 nM (active)"}
{"smiles": "COc1cc(Oc2ccnc3cc(OC)c(OC)cc23)ccc1NC(=O)NC(C)c1nccs1", "note": "(stereo unspecified)", "Potency": "inactive and 8.33 µM (active)"}
